From PubChem BioAssay
TGFb inhibitor: TGF-b pathway inhibition; Potency, µM (highest dose often 46.1 µM), for the others: at the highest dose activity, negative = inhibition, usual class: inhibitors; 410,000 compounds, 1.2% hits; HepG2 CAGA-GFP TGF-b/SMAD3 reporter, GFP fluorescence, 18 h; TGF-beta stimulated, 500 pg/mL final; also: % is scaled to controls: 0 for no effect and ±100 for the full control effect; nearly all actives have a fitted effect of over 65% in size
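Inhibition was scored as loss of TGF-beta-induced (500 pg/mL final, 18 hours, 37 degrees C) GFP in HEPG2 cells carrying a CAGA-GFP reporter, in DMEM with 1% FBS. Well GFP was summed per cell; Activity was normalised to unstimulated and stimulated DMSO wells, then concentration-response fitting.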
ATXN viability: viability counter-screen for ATXN expression inhibitors; 400,000 compounds, 0.49% hits; AID 651635; Potency, µM (doses to about 56.7 µM), actives largely listed as cytotoxic; S2 cells (HEK-293 line with an ATXN2-luciferase reporter) viability, CellTiter-Fluor protease fluorescence, 24 h; also: nearly all actives have a fitted effect of over 40% in size
ATXN2 expr inh: reduces ATXN2 reporter expression in HEK-293 cells; HEK-293 ATXN2-luciferase reporter, luminescence, 24 h; Potency, µM (titrated, usually from 57 µM), for the others: at the top dose activity change, negative = inhibition, most hits filed as inhibitors; 360,000 compounds, 0.72% hits; also: % is scaled to controls: 0 for no effect and ±100 for the full control effect; nearly all actives have a fitted effect of over 55% in size
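qHTS (up to 57 uM final) was run with 24 h compound exposure of reporter cells at 37 °C. Each well was multiplexed: SteadyGlo luminescence measured ATXN2-luciferase expression after a fluorogenic Gly-Phe-AFC viability readout (25 uM final).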
HepG2 tox: HepG2 cytotoxicity, counter-screen for TGF-b inhibitors. HepG2 CAGA-GFP viability, ATP luminescence, 18 h. Potency, µM (highest dose often 46.1 µM), without a hit: top-dose activity change, negative = cytotoxicity, actives largely listed as cytotoxic. 410,000 compounds, 0.76% hits
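HepG2 CAGA-GFP cells (1000/well, DMEM with 1% FBS) received compound, then TGF-beta at 500 pg/mL final, and were incubated 18 hours at 37 degrees C. Viability was read by CellTiter-Glo luminescence. Media-only wells were set as complete cell-killing and DMSO as no toxicity.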
RORgamma inh: ROR gamma (mouse) transcription inhibition; 310,000 compounds, 5.4% hits; Drosophila S2 Gal4-RORgamma UAS-luciferase reporter, 20 h; Potency, µM (titrated, usually from 53.6 µM), for the others: at the highest dose activity change, negative = inhibition, most hits filed as inhibitors; P51450; also: % is scaled to controls: 0 for no effect and ±100 for the full control effect; nearly all actives have a fitted effect of over 60% in size
Target sequence (P51450 whole entry, looked up, the tested form may be a part): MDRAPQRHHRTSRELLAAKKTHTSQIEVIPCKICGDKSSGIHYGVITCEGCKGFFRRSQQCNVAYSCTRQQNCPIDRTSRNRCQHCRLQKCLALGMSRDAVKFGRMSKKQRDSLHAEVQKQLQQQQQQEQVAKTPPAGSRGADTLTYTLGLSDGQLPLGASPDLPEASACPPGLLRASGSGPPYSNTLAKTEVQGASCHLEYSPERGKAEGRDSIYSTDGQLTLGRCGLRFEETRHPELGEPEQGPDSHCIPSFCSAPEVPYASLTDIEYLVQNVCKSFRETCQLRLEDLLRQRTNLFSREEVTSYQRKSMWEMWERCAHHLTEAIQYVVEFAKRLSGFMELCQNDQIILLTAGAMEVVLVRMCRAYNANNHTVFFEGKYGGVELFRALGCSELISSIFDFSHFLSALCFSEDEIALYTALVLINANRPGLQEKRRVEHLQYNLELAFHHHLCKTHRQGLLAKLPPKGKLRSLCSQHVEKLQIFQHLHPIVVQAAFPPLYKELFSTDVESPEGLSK
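Compounds are pin-transferred onto Drosophila Schneider cells expressing a copper-inducible Gal4–ROR gamma transactivation domain fusion. After 1 hr, copper sulfate is added to 700 uM final; luciferase is read 20 hr later.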
VP16 counter: counter-screen for ROR gamma inhibitors: Gal4-VP16 reporter; Drosophila S2 Gal4-VP16 UAS-luciferase, luminescence, 20 h; Potency, µM (top dose mostly 53.6 µM), without a hit: at the top dose activity, negative = inhibition, usual class: inhibitors; 310,000 compounds, 3.5% hits;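 also: Gal4-VP16 expression switched on by copper sulfate through the metallothionein promoter; % is scaled to controls: 0 for no effect and ±100 for the full control effect; nearly all actives have a fitted effect of over 50% in size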
Starred values were filed as active, the others as inactive; i = inactive; ? = inconclusive; nt = no result shown; [ ] = another dose, or the depositor's remark. The list is not random: actives were taken first. Their share in the collection is about 6.3%. Calls follow the shape of the dose curve; as a rule, active = well fitted curve in the direction sought with a large enough effect; inconclusive = small, poorly fitted or top-dose-only effect, or another doubt; inactive = no such curve, though single readings can be large; an effect the other way counts as inactive or inconclusive. Potency is read from the fitted curve at half-maximal effect.

SMILES	TGFb inhibitor	ATXN viability	ATXN2 expr inh	HepG2 tox	RORgamma inh	VP16 counter
C/C=C(/C)C(=O)O[C@H]1C[C@@]2(C)O[C@H]2[C@@H](OC(C)=O)C2(C)CC[C@@](O)(C(C)C)C12 (some centres undefined)	nt	nt	nt	nt	20%	10%
COc1cccc2cc(-c3ccnc(=S)[nH]3)oc12	nt	nt	nt	nt	2.8µM*	?
Cc1ccc(NC(=O)NCCN2CCCCC2)cc1C	27%	?	nt	-1%	5%	-5%
O=[N+]([O-])c1cccc(/C=C/c2ccc3cccc(O)c3n2)c1	0%	i	3%	-25%	3.2µM*	4.5µM*
c1ccc(-c2c[n+]3c(n2-c2ccccc2)CCC3)cc1	-11%	i	nt	-2%	19%	-25%
COc1ccc(C(=O)NNC(=S)NC(=O)c2ccc(F)cc2)cc1Br	-28%	?	nt	-19%	nt	nt
c1ccc(CCn2cnc3ccccc32)cc1	21%	i	18%	-11%	13µM*	?
Cc1ccc(NC(=O)c2ccc(NC(=O)N3CCSc4ncccc43)cc2)cc1Cl	-34%	nt	nt	-7%	nt	nt
c1cc(Nc2cccc3nccnc23)c2nccnc2c1	4%	i	-21%	-30%	0.28µM*	1.1µM*
COc1ccc(NC(=S)NC(=O)c2csnn2)cc1	-7%	i	5%	-10%	?	26%
CCn1c(C)cs/c1=N\S(=O)(=O)c1ccccc1	-6%	i	7%	1%	nt	nt
Cc1ccc(Nc2cc(C)nc3nc(Cc4ccc(Cl)cc4)nn23)cc1	4µM*	nt	14µM*	-58%	nt	nt
CCn1c(-c2cc(Cl)ccc2OC)n[nH]c1=S	8%	?	2%	8%	6.3µM*	?
Cc1ccccc1C(=O)NNC1=NCCC1	17%	i	-2%	3%	13µM*	14µM*
Cc1ccccc1-c1cc2nc(Nc3ccc(F)cc3)n(C)c(=O)c2s1	?	i	-5%	-85%	nt	nt
CCc1ccc(C(=O)CSc2n[nH]c(-c3ccncc3)n2)cc1	1%	i	3%	-15%	39%	11µM*
CC(C)(C)c1ccc(C(=O)NCCC(=O)NCc2ccc(F)cc2)cc1	4%	i	nt	1%	nt	nt
O=C(Nc1cc(Cl)cc(Cl)c1)c1ccc(F)c(S(=O)(=O)NCc2ccccc2Cl)c1	?	nt	nt	-111%	nt	nt
C=CCn1c(-c2cccn(Cc3ccc(Cl)cc3)c2=O)n[nH]c1=S	-3%	i	-7%	4%	6.3µM*	?
Cc1ccc(C(=S)NCS(=O)(=O)c2ccc(C)cc2)cc1	-31%	i	0%	-3%	2.8µM*	8.9µM*
COCCN(CCOC)C(=O)CSc1ccc(S(=O)(=O)N2CCN(C)CC2)cn1	-4%	nt	nt	-1%	nt	nt
Cc1ccc2ccc3cc(C(=O)Nc4ccc(C)c(F)c4)nc3c2[nH]1	?	i	0%	-60%	nt	nt
CCN1C(=O)C(CC(=O)Nc2ccccc2Cl)N(NC(=O)c2cccc(F)c2)C1=S (centres undefined)	-10%	i	-5%	-11%	11µM*	?
Cc1ccc(-n2nc3c(=O)n(CC(=O)NCCc4ccco4)nc(C)c3c2C)cc1	22µM*	i	0%	-93%	10%	-3%
O=S(=O)(N/N=C/c1ccc2c(c1)OCCO2)c1ccccc1	4%	i	8%	7%	23%	-19%
SMILES	TGFb inhibitor	ATXN viability	ATXN2 expr inh	HepG2 tox	RORgamma inh	VP16 counter
Cc1nc2ccc(S(=O)(=O)c3ccc4nc(C)[nH]c4c3)cc2[nH]1	0%	i	-2%	0%	18%	-2%
CCN1C(=O)[C@H]2[C@H]3[C@H](O)[C@H](O)C/C(=N/OC/C=C(\C)CCC=C(C)C)[C@@H]3CC[C@@H]2C1=O	nt	nt	nt	nt	1%[10 µM]	-10%[10 µM]
Cc1ccccc1-n1c(-c2csc3ccccc23)n[nH]c1=S	-27%	i	20%	-3%	1.1µM*	?
COC(=O)CCCn1c(C)cc(C(=O)CCl)c1C	?	?	1%	-32%	8.9µM*	-80%
CN(Cc1cccc2cnccc12)C(=O)CCc1nnc(CCc2ccccc2)o1	?	i	18%	-9%	?	20µM*
CC1=C(C(=O)N2CCCC(C(=O)c3cccc4ccccc34)C2)OCCO1 (centres undefined)	-19%	i	nt	-52%	?	13µM*
COc1ccc(NC(=O)C(=O)NCc2ccco2)c(OC)c1	1%	i	0%	-49%	nt	nt
Cc1ccc(S(=O)(=O)N2C[C@H]3n4c(=O)ccc(=O)n4C[C@H](OC(=O)NCc4ccccc4F)[C@@]3(O)C2)cc1	?	nt	?	-18%	nt	nt
Cn1ccnc1SCc1cn2cc(Br)ccc2n1	52%	i	?	12%	11µM*	10µM*
Cc1ccc(-n2ncc3c(N4CCCCCC4)ncnc32)cc1C	-2%	i	27%	-18%	nt	nt
CC(=O)Nc1cc(-c2cccc(F)c2)cn2c(-c3ccc(F)c(Cl)c3)cnc12	18µM*	?	-30%	-46%	nt	nt
COc1cc(C=O)ccc1OCc1ccccc1Br	-19%	i	32%	-14%	10µM*	11µM*
O=C(Nc1ccccc1N1CCOCC1)c1ccc([N+](=O)[O-])cc1	?	i	14%	-5%	-42%	4%
O=S(=O)(Cc1cc(Cl)nc(-c2ccccc2)n1)c1ccccc1	?	?	32µM*	-18%	21%	4%
Cc1cc(SCC(=O)NCc2ccc(Cl)cc2)nc(=O)[nH]1	?	i	3%	-18%	nt	nt
COCCOC(=O)N1CCN(/[N+]([O-])=N/Oc2ccc([N+](=O)[O-])cc2[N+](=O)[O-])CC1	?	nt	nt	-98%	nt	nt
CC(=O)NC1(C(F)(F)F)C(=O)N(Cc2ccccc2)C2=C1C(=O)CC(C)(C)C2 (centres undefined)	9%	nt	nt	3%	-2%	-1%
CC(/C=C/c1ccccc1)=N\NC(=O)c1cc(C)nc2ccccc12	7%	i	-14%	-16%	14µM*	?
CC(c1n[nH]c(=S)n1-c1ccc(F)cc1)N1CCCCC1 (centres undefined)	1%	i	-7%	-13%	13µM*	?
